# High-throughput results from PubChem BioAssay.
# HT1080NT lethal: kills 2HG-producing HT-1080-NT fibrosarcoma cells | AID 686970 | HT-1080-NT fibrosarcoma viability, CellTiter-Glo ATP luminescence, 48 h | hit rate 1.6% among 360,000 | Potency, µM (series often up to 46.1 µM), usual class: cytotoxic;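 note: NT is the 2HG producing partner of a matched IDH1 knockdown line; nearly all actives have a fitted effect of over 55% in size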
#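 HT-1080-NT fibrosarcoma cells (2HG-overproducing), 750 cells/well in RPMI with 5% FBS, dosed after 2 h and incubated 48 h at 37C. CellTiter-Glo luminescence normalized to DMSO and no-cell wells; concentration-response curves fitted and classed.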
# DT40 TDP1 CPT: growth inhibition of DT40 Tdp1-/-;hTDP1 cells with camptothecin (screen for TDP1 inhibitors); chicken DT40 Tdp1-/-;hTDP1 cells + 20 nM CPT, ATP luminescence, 48 h; Potency, µM (doses to about 46.2 µM), hits mostly inhibitors; hit rate 12% among 420,000; AID 686979; note: nearly all actives have a fitted effect of over 55% in size
#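 Cell growth measured by CellTiter-Glo luminescence after a minimum 48 h, 37 C compound exposure with 20 nM CPT in Tdp1-knockout DT40 cells stably expressing hTDP1, seeded 400/well; qHTS titration format.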
# TDP1 cell noCPT: qHTS for Inhibitors of human tyrosyl-DNA phosphodiesterase 1 (TDP1): qHTS in cells in absence of CPT; DT40 Tdp1-/- hTDP1 cells, no CPT, ATP luminescence, 48 h; Potency, µM (titrated, usually from 46.2 µM), actives largely listed as inhibitors; hit rate 15% among 420,000; AID 686978, 2013; note: nearly all actives have a fitted effect of over 55% in size
#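 Readout: luminescence from CellTiter-Glo after 30 min in the dark at RT. Cells: DT40 Tdp1-/- with stable hTDP1, 400/well. Exposure: compounds alone, ≥48 hr, 37 °C.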
# IL-1B inflam inh: inhibitors of inflammasome signaling (IL-1 beta secretion); THP-1 LPS/ATP IL-1B secretion, AlphaLISA, 16 h; active compounds read low; hit rate 4.7% among 360,000; activity change, % at 57.5 µM; AID 743279; in the data active = activity change below about -50%; inconclusive = mostly about -30% to -49%
#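 THP-1 cells pretreated 1 hr with compounds (up to 57.5 uM final), then stimulated with LPS (250 ng/mL final) plus ATP (1.25 mM final); secreted IL-1B measured by AlphaLISA after 16 hr, decreased signal indicating inhibition.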
# HT1080 IDH1KD tx: HT-1080 IDH1 knockdown cell toxicity (counter line). HT-1080 IDH1 knockdown viability, ATP luminescence, 48 h. hit rate 2% among 360,000. Potency, µM (titrated, usually from 46.1 µM), most hits filed as cytotoxic
#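 In this qHTS, HT-1080 cells depleted of IDH1 are exposed for 48 h at 37 °C to compound titrations. Toxicity is scored from CellTiter-Glo luminescence, with DMSO as full viability and medium alone as none.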
# A number is an active result; - = inactive; ? = inconclusive; . = no result given; [ ] = remark or other dose. Only some compounds are listed: those with a hit (about 19% of all), similar ones and a draw of the others. Unless noted, calls come from the whole dose curve; as a rule, active = well fitted curve in the direction sought with a large enough effect; inconclusive = small, poorly fitted or top-dose-only effect, or another doubt; inactive = no such curve, though single readings can be large; an effect the other way counts as inactive or inconclusive.
SMILES,HT1080NT lethal,DT40 TDP1 CPT,TDP1 cell noCPT,IL-1B inflam inh,HT1080 IDH1KD tx
O=C(O)/C=C/C(=O)Nc1ccc(N2CCOCC2)nc1N1CCOCC1,-,20.6µM,23.1µM,-,-
O=C(Cc1ccc(S(=O)(=O)N2CCOCC2)s1)N1CCN(S(=O)(=O)c2cccc(Cl)c2)CC1,-,16µM,16µM,-,-
Cn1nnnc1SCCNCc1ccccc1OCc1ccc(Cl)cc1,?,?,16µM,-89,?
COc1ccccc1-c1cc2nc(C)cc(C)n2n1,-,-,-,-,-
COc1ccccc1CNc1ccnc(-c2ccoc2)n1,.,-,?,.,.
CCOC(=O)c1ccccc1NC1c2ccccc2C(=O)N1C1CCN(C(=O)OCC)CC1 (configuration not stated),-,?,16µM,-,-
COc1cc(Nc2ccn3nc(-c4ccccc4Cl)cc3n2)cc(OC)c1OC,23µM,?,21µM,-,-
CCCCn1nnnc1C(c1ccccc1)N1CCN(c2ccc(C(F)(F)F)cn2)CC1 (configuration not stated),-,?,18.4µM,?,?
Cc1cnc(NC(=O)C2CC(=O)N(c3ccc4c(c3)OCCO4)C2)s1 (configuration not stated),-,-,-,-57.2,-
CC1C(=O)NN=C1C(=O)N/N=C/c1cccs1 (configuration not stated),-,-,-,-,-
CCN(CC)C(=O)CSc1nc(O)c(Cc2ccccc2)c(=O)n1-c1ccccc1,-,-,?,-,-
Cc1noc2ncnc(N3CCCC(C(=O)NC(C)C)C3)c12 (configuration not stated),.,-,?,.,.
COc1ccccc1Nc1nc(NCC(C)C)nc(N)c1[N+](=O)[O-],-,?,26µM,-,-
CC(C)C(=O)NC(NC(=S)Nc1cccc2cccnc12)C(Cl)(Cl)Cl (configuration not stated),-,8.2µM,16.4µM,-,-
Cc1cc(N2CCN(C)CC2)nc2ccc(NC(=O)c3ccc(C(C)(C)C)cc3)cc12,.,7.31µM,4.61µM,.,.
CC(C)n1c(SCC(=O)Nc2ccccc2N2CCOCC2)nc2c1c(=O)n(C)c(=O)n2C,-,-,?,-,-
Cc1c(NC(=O)Nc2ccc(Cl)cc2)c(=O)n(-c2ccccc2)n1C,-,-,-,-,-
CC(C)(C)NC(=O)CCN(/N=C/c1ccc([N+](=O)[O-])o1)C1=NS(=O)(=O)c2ccccc21,?,18µM,15µM,-,?
COc1ccc(S(=O)(=O)NCc2cccnc2)cc1C(=O)Nc1ccccc1,-,-,-,-,-
COc1cc(/C=C2/CCCC(C(=O)C(F)(F)F)=C2O)ccc1O,-,-,-,-,-
Cc1nn(-c2ccccc2)c(-n2cccc2)c1C(=O)NCCCN1CCN(c2ccccc2F)CC1,.,16.4µM,18.4µM,.,.
O=C(Nc1ccc(C(F)(F)F)cc1)c1cc(S(=O)(=O)NC2CCCCC2)ccc1F,.,13µM,18µM,.,.
O=C(Nc1ccccc1Oc1ccccc1)c1cccs1,-,-,-,-,-
Cc1ccccc1C(=O)n1nc(-c2ccco2)nc1NCc1cccs1,.,13µM,?,.,.
C=CCOc1c(Br)cc(CNc2ccc3[nH]c(=O)[nH]c3c2)cc1OCC,-,?,?,.,-
Cc1ccc(SCC(=O)Nc2cc(C)on2)cc1,-,?,-,-,-
O=C(CC[C@H]1O[C@@H](n2ccc(=O)[nH]c2=O)[C@H](O)[C@@H]1O)N[C@@H](Cc1ccccc1)C(=O)NCC1CCCCC1,-,-,-,-,-
